An excerpt weighted towards active compounds, which were near 2.9% of everything screened.
APOBEC3A inh: inhibitors of human APOBEC3A DNA deaminase. AID 493011. 330,000 tested, 0.41% active. inhibition, % at 20 µM. recombinant A3A, FAM/TAMRA ssDNA deamination fluorescence. P31941;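 active = at least 40% inhibition at 20 µM here, with at most 30% in a related deaminase screen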;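 also: plate controls were A3A with DMSO for no effect and wells lacking A3A enzyme for full effect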
PfG6PD inh: PfG6PD (Plasmodium falciparum) enzyme inhibition; PfGluPho enzyme, NADPH resazurin-diaphorase fluorescence; inhibition, % at 20 µM; 350,000 tested, 0.78% active; AID 504690;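 active = inhibition reaching at least a set limit at 20 µM in the primary screen, cut at about 59% in these data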;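 also: 0% = DMSO wells with substrate and 100% = DMSO wells lacking glucose-6-phosphate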
Cardio protect: protects H9c2 cardiomyocytes from peroxide injury. H2O2 injury protection, ATPLite, 2 h. protection from H2O2 cell death, % at 20 µM. 360,000 tested, 0.63% active;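 active = compounds giving at least 50% protection of heart cells from peroxide-induced death in the single-dose screen, raw or plate-pattern-corrected value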;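 also: 0% = DMSO wells with peroxide and 100% = DMSO wells without peroxide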
TAG inh: reduces triacylglycerol accumulation in H9c2 cells; AID 651582; Nile Red lipid (TAG) fluorescence; cells loaded with 200 µM oleic acid; inhibition, % at 12.5 µM; 230,000 tested, 0.66% active;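 active = pattern-corrected inhibition of lipid staining of at least 50% with the nuclear-stain viability signal not falling by more than 50%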;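 also: 0% = DMSO wells and 100% = triacsin C control wells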
NadD inh: NadD (S. aureus) enzyme inhibition. purified NadD enzyme, colorimetric absorbance read-out. inhibition, % at 20 µM. 360,000 tested, 0.78% active; in the data active = inhibition above about 26%
A3G deaminase: inhibitors of human APOBEC3G DNA deaminase | recombinant A3G, ssDNA deamination FAM/TAMRA fluorescence | inhibition, % at 20 µM | 330,000 tested, 0.28% active;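 active = inhibition of at least 40% at 20 µM, with no more than 30% in the related APOBEC3A deaminase screen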;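 also: plate controls were DMSO wells with A3G for no effect and wells lacking A3G enzyme for full effect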
Target sequence (Q9HC16 whole entry, looked up): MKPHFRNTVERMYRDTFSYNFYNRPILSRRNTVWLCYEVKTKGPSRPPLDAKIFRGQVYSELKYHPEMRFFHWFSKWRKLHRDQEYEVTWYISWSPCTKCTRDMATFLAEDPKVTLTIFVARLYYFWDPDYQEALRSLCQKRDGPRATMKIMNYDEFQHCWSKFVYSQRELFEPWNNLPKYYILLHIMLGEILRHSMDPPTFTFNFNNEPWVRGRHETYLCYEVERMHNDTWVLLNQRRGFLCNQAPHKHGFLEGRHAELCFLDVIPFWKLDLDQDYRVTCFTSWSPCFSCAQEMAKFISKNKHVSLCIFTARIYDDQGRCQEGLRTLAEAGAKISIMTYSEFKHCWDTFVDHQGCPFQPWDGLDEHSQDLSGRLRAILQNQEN
An asterisk follows results filed as active; x = no result shown.

SMILES	APOBEC3A inh	PfG6PD inh	Cardio protect	TAG inh	NadD inh	A3G deaminase
COc1ccc(NS(=O)(=O)c2ccc(NS(=O)(=O)c3cccs3)cc2)cc1	-3	-15	8	x	-3	-3
CS(=O)(=O)c1ccc(C(=O)OCC(=O)NCc2cccs2)cc1[N+](=O)[O-]	0	18	-16	51*	1	-3
Cc1c(NC(=O)Cn2[nH]c(=O)c3ccccc3c2=O)c(=O)n(-c2ccccc2)n1C	2	5	64*	9	-4	-4
O=C(Nc1ccc2nc(-c3ccccc3)[nH]c2c1)c1ccco1	-3	70*	5	18	0	-5
Cc1sc2nc(SCC(=O)N3CCCC3)[nH]c(=O)c2c1C	2	5	80*	-1	2	0
COC(=O)c1cc(Cl)c(NC(=O)/C=C/c2ccc(Cl)cc2)cc1OC	5	-7	-10	x	-9	0
CCNC(=O)C1(C)CCN(C(=O)c2ccccc2OC)C1 (stereo not drawn)	x	x	0	1	0	x
COc1ccc(-c2ccc3[nH]c4c(c3c2)CCN2C[C@@H]([C@H](C)O)[C@@H](N(C)C(=O)Nc3cc(Cl)cc(Cl)c3)C[C@@H]42)cc1	x	6	-1	28	22	x
O=C(N/N=C/c1ccccn1)c1cc(C2CC2)nc2ccccc12	-1	4	55*	x	3	-8
COc1cc2c(cc1OC)C(c1cc(OC)c(OC)c(OC)c1)C1(O)C(=O)OCC1(O)C2 (stereo not drawn)	x	14	-1	16	4	x
COc1cccc(-c2cnc3c(NC(C)=O)cc(-c4cc(OC)c(OC)c(OC)c4)cn23)c1	x	x	57*	15	3	x
Cc1ccc(C(=O)NCC(=O)N2CCCN(C)CC2)cc1C	-2	-3	-2	10	3	-2
O=S(=O)(Nc1cccc(S(=O)(=O)N2CCCC2)c1)c1cccc(Br)c1	-4	-19	-1	-9	3	-7
COc1ccc(C2/C=C\CN(S(=O)(=O)c3cccc4cccnc34)CC(=O)N2Cc2ccc(F)cc2)cc1 (stereo not drawn)	3	-6	50*	-7	4	-3
CC(=O)NCc1ccc(-c2csc(NC(=O)CCc3nc4ccccc4c(=O)[nH]3)n2)s1	0	17	90*	7	1	-6
O=C(COC(=O)CCC(=O)c1cccs1)Nc1ccccc1C(F)(F)F	-1	4	1	-46	-8	-3
O=C(CCc1nc2ccccc2c(=O)[nH]1)Nc1ccc(F)c([N+](=O)[O-])c1	2	21	50*	2	9	6
CCN(CC)c1ccc(/C=N/N(c2ccccc2)c2ccccc2)c(O)c1	-1	12	-10	x	2	-7
COc1cccc(CN(Cc2ccco2)C(c2ccc(F)cc2)c2nnnn2C(C)(C)C)c1 (stereo not drawn)	5	3	-14	-19	2	5
COc1ccc2[nH]c3c4c(ccc3c2c1)C(=O)C=CC4=O	1	90*	-18	x	7	20
Cc1csc(SCc2nc3sc4c(c3c(=O)[nH]2)CCC4)n1	x	-11	52*	-17	-6	x
COCCN1CC(CNC(=O)c2cc(COc3ccccc3SC)on2)CC1=O (stereo not drawn)	3	-13	-2	12	3	2
COc1cccc(NC(=O)c2oc3ccc(S(=O)(=O)N4CCOCC4)cc3c2C)c1	-1	0	85*	3	-2	-11
Cc1cccc(NC(=O)COc2cccc3c2CCNC3=O)c1	x	9	59*	17	-2	x
O=C(O)c1cccc(Nc2ncnc3c2cnn3-c2ccccc2)c1	-5	-13	6	-1	-4	-8
Oc1c(C=NCc2ccncc2)sc2ccccc12	1	16	x	x	x	0
COc1ccc(NC(=O)N(CCCN(C)C)Cc2cc3cc(OC)ccc3[nH]c2=O)cc1	4	-10	51*	x	-5	2

Source: PubChem
